Screens: PubChem, National Center for Advancing Translational Sciences (NCATS)
Sampled rows, rich in hits. Any-hit rate of the full collection: about 6.5%.
HCMV antiviral: blocks human cytomegalovirus replication. HFF cells, HCMV-luciferase reporter, 72 h; hits give low values. activity change, negative = inhibition, % at 57.5 µM. 410,000 tested, 4.5% active; in the data active = activity change below about -60%; inconclusive = no clear call, values can overlap the other calls; inactive = above about -39%
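After 16 h attachment at 37C, HFF cells received test compound and HCMV-luciferase (1 PFU/cell); reporter luminescence read 72 h later, data normalized against buffer-only and known inhibitor Salinomycin.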
VACV Venus inh: vaccinia inhibition (Venus reporter) | Potency, µM (series often up to 36.5 µM), without a hit: at the top dose activity change, negative = inhibition, hits mostly inhibitors | Vaccinia virus Venus reporter expression, fluorescence | AID 720580 | 330,000 tested, 0.46% active; calls by dose curve; tested in A549 cells; note: potency is the fitted concentration of half-maximal effect; nearly all actives have a fitted effect of over 30% in size
Vaccinia mCherry: inhibitors of vaccinia virus infection (mCherry reporter signal); Vaccinia virus mCherry reporter infection, fluorescence; Potency, µM (top dose mostly 36.5 µM), without a hit: at the highest dose activity change, negative = inhibition, hits mostly inhibitors; 310,000 tested, 0.63% active; AID 720579; calls by dose curve; tested in A549 cells; note: potency is the fitted concentration of half-maximal effect; nearly all actives have a fitted effect of over 35% in size
FMDV inh: foot and mouth disease virus antiviral activity | FMDV antiviral cell-based qHTS | Potency, µM (doses to about 57.9 µM), without a hit: at the highest dose activity change, negative = inhibition, most hits filed as inhibitors | 410,000 tested, 1.2% active | AID 1159524; calls by dose curve; tested in HEK293T cells; note: read-out not given here; potency is the fitted concentration of half-maximal effect; nearly all actives have a fitted effect of over 45% in size
Marburg entry inh: inhibitors of Marburg virus binding or cell entry | 300,000 tested, 1.8% active | Potency, µM (highest dose often 37.8 µM), inactives show at the top dose activity change, negative = inhibition, actives largely listed as inhibitors | AID 540276 | Marburg virus pseudotyped entry inhibition, cell reporter; calls by dose curve; tested in HEK293 cells; note: potency is the fitted concentration of half-maximal effect
Lassa entry inh: blocks Lassa virus binding to or entry into cells. Lassa virus pseudotype entry inhibition, cell reporter. Potency, µM (doses to about 37.9 µM), for the others: top-dose activity change, negative = inhibition, usual class: inhibitors. 300,000 tested, 1.2% active; calls by dose curve; tested in HEK293 cells; note: potency is the fitted concentration of half-maximal effect; nearly all actives have a fitted effect of over 50% in size
An asterisk follows results filed as active; i = inactive; ? = inconclusive; · = no result given; [ ] = another dose, or the depositor's remark. % is set by controls: 0 for no effect and ±100 for the full control effect.

SMILES	HCMV antiviral	VACV Venus inh	Vaccinia mCherry	FMDV inh	Marburg entry inh	Lassa entry inh
CCc1ccccc1NC(=S)N(CCc1ccncc1)C(C)C	-93*	·	·	-8%	·	·
CCC(=O)n1nc(-c2ccc(Cl)cc2)nc1N	10	·	·	21%	·	·
C#C[C@]1(O)CCC2C3CCC4=Cc5oncc5C[C@@]4(C)C3CC[C@@]21C (stereo not given in full)	·	-14%	-19%	?	·	·
CCOc1ccc(N2C(=O)/C(=C/c3ccccc3)N=C2SC)cc1	-21	·	·	32%	·	·
COc1ccc2[nH]c(C)c(CCNC(=S)Nc3cc(C)ccc3C)c2c1	-61*	-14%	-16%	-3%	-6%	4%
O=C(NC(=S)Nc1cccc2[nH]ncc12)c1ccccc1	-62*	-7%	i	15%	?	4%[46.1 µM]
Cc1ccc(-c2c[n+](CC(=O)Nc3c(C)cccc3C)c3n2CCC3)cc1	-68*	·	·	-18%	·	·
O=S(=O)(NCC1CC1)c1cc(Cl)cc(Cl)c1	-65*	-10%	i	37%	-18%[46.1 µM]	10%[46.1 µM]
CC1(C)C[C@H]2C=C(C=O)[C@]3(C=O)C[C@]3(C)[C@H]2C1	9	?	?	25µM*	?	3.7µM*
CCCCC(=O)N/N=C/c1ccc(Sc2cccc3cccnc23)o1	73	?	·	-10%	9%	?
O=C(Cc1n[nH]c(=O)c2ccccc12)OCc1c(Cl)cccc1Cl	-68*	20%	?	-2%	0.52µM*	0.63µM*
Cc1ccc(COc2ccc(-c3cc(C(F)(F)F)n4nc(C)cc4n3)cc2)cc1	16	-9%	-1%	-4%	4%[46.1 µM]	20%[46.1 µM]
C/C(=N/NC(=O)c1ccc(Cl)s1)c1ccc(NC(=O)COc2ccc(Cl)cc2)cc1	-77*	-13%	i	-16%	?	0%
O=C1Nc2ccccc2NC(c2cccc(Br)c2)=C1N(C(=O)C(=O)c1cccs1)c1ccccc1	-88*	·	·	·	·	·
O=[N+]([O-])c1cc2nc(O)c(O)nc2cc1[N+](=O)[O-]	·	·	·	0%	?	·
Cc1ccc(NC(=O)CCCSc2ccccc2)cc1S(=O)(=O)N1CCOCC1	-6	-20%	?	28µM*	?	?
Nc1c2c(nc3sc4c(c13)CCCC4)-c1ccccc1CC2	?	?	?	-42%	7.1µM*	11µM*
C(/C=C/c1ccccc1)=N/N1CCN(c2ccccc2)CC1	-101*	·	·	51%	?	-17%
Cc1cc(C(=O)COC(=O)c2ccc[nH]c2=O)c(C)n1C	-20	-11%	i	24%	-4%	0%
CCOC(=O)C(NCc1ccccc1)(NC(=O)c1ccccc1)C(F)(F)F (stereo not given)	-6	-17%	i	-9%	13%[46.1 µM]	-27%
CCOC(=O)C(NCc1ccc2c(c1)OCO2)(NC(=O)c1ccccc1)C(F)(F)F (stereo not given)	-61*	-12%	-14%	-20%	6%[46.1 µM]	-12%
COC(=O)C1=CN(c2ccc(OC)cc2)C=C(C(=O)OC)C1c1cc(OC)c(OC)cc1OC	54	-7%	-5%	-14%	-9%	0.63µM*
FC(F)(F)c1cccc(-c2cnc3ccc(C4CC4)nn23)c1	-82*	·	·	·	·	·
COc1cccc(CNc2nc3c(-c4cccc(C)c4)nnn3c3ccccc23)c1	63	-5%	-16%	2%	12%[46.1 µM]	9%[46.1 µM]
COC(=O)c1cc(Cl)ccc1NC(=O)Cn1c(C)cc(C)c(C#N)c1=O	-8	-7%	-4%	-4%	?	24%[46.1 µM]
